Screening results (PubChem BioAssay)
KKLEB tox = reduces viability of KKLEB cystic fibrosis airway cells; 360,000 tested, 0.36% active; activity change (cytotoxicity), % at 5 µM; KKLEB CF airway cells viability, ATPlite luminescence, overnight; hits give low values; cells stimulated with P. aeruginosa culture filtrate; AID 602141;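 active = corrected activity change at or below -50% at 5 µM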
LGR2 antag = inhibitors of bursicon-induced Drosophila LGR2 receptor cAMP signaling; 380,000 tested, 0.35% active; AID 720647; inhibition, % at 9.99 µM; HEK293 LGR2, CRE-luciferase, bursicon-stimulated, 4 h;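 active = drop in luminescence signal, shown as inhibition above about 50% in the replicate tests, limit read from the data, passing the limit was not always enough; inconclusive = probably only some replicates passing the limit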;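 also: agonist challenge used bursicon conditioned medium at about half maximal strength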
PAX8 inh HTS = inhibitors of PAX8 transcriptional activity in RMG-I cells. RMG-I TPO-luciferase reporter, SteadyGlo, 24 h. inhibition, % at 12.6 µM. 360,000 tested, 1.2% active. AID 652154;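 active = mean replicate inhibition at least 60% with every replicate also reaching 60%; inconclusive = only one of the two criteria is met; inactive = mean below 60% and not all replicates reaching 60%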;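 also: luciferase light reporting Pax8 driven TPO promoter activity; plate controls were median of neutral control wells for no effect and mitoxantrone controls for full effect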
CF NFkB inh = blocks PAF-induced NF-kB reporter in cystic fibrosis cells; KKLEB NF-kB-GFP reporter, GFP fluorescence overnight; inhibition, % at 5 µM; 360,000 tested, 0.86% active; AID 588850;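 active = at least 50% inhibition at 5 µM, scaled per plate between neutral and stimulator controls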;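 also: PAF is a Pseudomonas aeruginosa culture filtrate used as stimulus; plate controls were PAF-stimulated DMSO wells for no effect and unstimulated DMSO wells for full effect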
EWS-Fli block = EWS/Fli transcriptional activity inhibition | 350,000 tested, 0.67% active | inhibition, % at 12.6 µM | A673 NR0B1-luciferase reporter, viability-normalised;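 active = mean inhibition of at least 50% after viability correction, with every replicate also passing that limit; inconclusive = mean reaches 50% but only one of two replicates passes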;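 also: firefly luciferase signal divided by Alamar Blue viability fluorescence both relative to DMSO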
Shn3 inh set2 = reduces Shn3 3'UTR luciferase signal in osteoblasts | Clone20 osteoblast Shn3 3'UTR firefly luciferase, 24 h | inhibition, % at 12.5 µM | AID 588674 | 360,000 tested, 0.52% active;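 active = mean inhibition of at least 75% with every replicate also reaching 75%; inconclusive = mean inhibition at least 75% but some replicate below; inactive = mean inhibition below 75%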;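 also: 0% = median of neutral control wells and 100% = pilot-screen positive control compound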
CF NFkB conf = CF NF-kB inhibition confirmation, single concentration; shares compounds with CF NFkB inh; KKLEB CF airway cells, PAF-induced NF-kB-GFP fluorescence, overnight; inhibition, % at 5 µM; 1,300 tested, 64% active; AID 602472; in the data active = inhibition above about 40%;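 also: stimulus PAF is a Pseudomonas aeruginosa filtrate and not platelet activating factor; plate controls were DMSO wells with stimulus for no effect and unstimulated DMSO wells for full effect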
The depositor's hits bear a star. This is a sample that favours compounds with a hit; in the whole collection about 2% have one here.

For CCc1nc(Sc2nnnn2-c2ccccc2)c2c3c(sc2n1)CCCC3 the results were KKLEB tox -19, LGR2 antag 55*, PAX8 inh HTS 20, CF NFkB inh 59*, EWS-Fli block -3, Shn3 inh set2 -1 and CF NFkB conf 28.
`Cc1ccc2cc(/C=C/C(=O)c3ccco3)c(Cl)nc2c1` gave KKLEB tox -31, PAX8 inh HTS -4, CF NFkB inh 64*, EWS-Fli block -45, Shn3 inh set2 -182 and CF NFkB conf -101.
Cc1ccc(NC(=S)NC(=O)c2ccccc2)cc1NC(=S)NC(=O)c1ccccc1 was read as KKLEB tox -27, LGR2 antag -47, PAX8 inh HTS -28, CF NFkB inh 64*, EWS-Fli block -59, Shn3 inh set2 -5 and CF NFkB conf 27.
CC(C)(C)C(=O)/C(=C/c1ccncc1)n1cncn1 was read as KKLEB tox -10, LGR2 antag 79*, PAX8 inh HTS 70*, CF NFkB inh 75*, EWS-Fli block 41, Shn3 inh set2 98* and CF NFkB conf 83*.
CCN1[C@@H]2Cn3c(ccc(-c4ccccc4)c3=O)[C@H]1[C@@H](C(=O)NC1CCC1)[C@@H]2CO was read as LGR2 antag 15, PAX8 inh HTS -1 and EWS-Fli block -8.
`COc1ccccc1CNC(=O)C[C@H]1C=C[C@H](NC(=O)CN(C)C)[C@H](CO)O1` gave LGR2 antag -6.
Screening COc1ccc(CCNC(=O)c2ccc(-c3cccc([N+](=O)[O-])c3)o2)cc1OC returned KKLEB tox -14, LGR2 antag 36, PAX8 inh HTS 18, CF NFkB inh -21, EWS-Fli block -20 and Shn3 inh set2 -12.
For CCCCCCc1cc2cc(C(=O)OCC)c(=O)oc2cc1O the results were KKLEB tox -32, LGR2 antag -23, PAX8 inh HTS 17, CF NFkB inh 53*, EWS-Fli block 3, Shn3 inh set2 25 and CF NFkB conf 78*.
Screening O=C(Nc1ccc(F)cc1)N1CCCCN2[C@H](C1)[C@@H](c1ccc(-c3ccncc3)cc1)[C@@H]2CO returned LGR2 antag 1, PAX8 inh HTS -4 and EWS-Fli block 2.
For Cc1ccc(S(=O)(=O)Nc2cccc3ncccc23)s1 the results were KKLEB tox 5, CF NFkB inh 83*, Shn3 inh set2 84 and CF NFkB conf 109*.
Cc1c(C(=O)N2CCN(c3ccc([N+](=O)[O-])cc3)CC2)oc2ccccc12 was read as KKLEB tox 4, LGR2 antag -9, PAX8 inh HTS 12, CF NFkB inh 11, EWS-Fli block 3 and Shn3 inh set2 12.
For C=CCn1cnc2c(c1=O)c1nc3ccccc3nc1n2/N=C/c1cc(OC)c(OC)c(OC)c1 the results were KKLEB tox 11, CF NFkB inh 51*, Shn3 inh set2 66 and CF NFkB conf 117*.
For O=C(CCS(=O)(=O)c1ccccc1)N(CCCN1CCOCC1)c1nc2ccc(F)cc2s1 the results were KKLEB tox -38, LGR2 antag -27, PAX8 inh HTS -80, CF NFkB inh 59*, EWS-Fli block -71, Shn3 inh set2 -147 and CF NFkB conf 2.
`CSc1ncc(Cl)c(C(=O)Nc2ccc(C)c(C)c2)n1` gave KKLEB tox -8, LGR2 antag 4, PAX8 inh HTS 5, CF NFkB inh -16, EWS-Fli block -6 and Shn3 inh set2 -9.
`Nc1nc(-c2ccccc2)nc(-c2ccccc2O)n1` gave KKLEB tox -14, PAX8 inh HTS -23, CF NFkB inh 57*, Shn3 inh set2 -32 and CF NFkB conf -38.
`C=CC(=O)N1c2ccccc2Sc2ccc(NC(=O)OCC)cc21` gave KKLEB tox -20, CF NFkB inh 80*, Shn3 inh set2 13 and CF NFkB conf -116.
Screening C[C@H](CO)N1C[C@H](C)[C@H](CN(C)C(=O)NC2CCCCC2)Oc2ccc(NC(=O)Nc3cccc4ccccc34)cc2CC1=O returned LGR2 antag -16, PAX8 inh HTS -8 and EWS-Fli block 7.
`C[C@@H](NC(=O)C[C@H]1C[C@H]2c3cc(NC(=O)c4ccc5c(c4)OCO5)ccc3O[C@H]2[C@@H](CO)O1)c1ccccc1` gave LGR2 antag 7, PAX8 inh HTS 10 and EWS-Fli block -12.
`N#CSCC(=O)c1cccc2ccccc12` gave KKLEB tox -35, PAX8 inh HTS -9, CF NFkB inh 55*, EWS-Fli block 4, Shn3 inh set2 -4 and CF NFkB conf 54*.
`O=C1C=CC(=O)N1c1ccc(-c2nc3ccccc3o2)cc1` gave KKLEB tox -25, CF NFkB inh 51*, Shn3 inh set2 80 and CF NFkB conf 10.
For Cc1cnc(NC(=O)C2CC(=O)N(c3cccc(Cl)c3)C2)s1 (centres undefined) the results were KKLEB tox 16, LGR2 antag 79*, PAX8 inh HTS 50, CF NFkB inh 78*, Shn3 inh set2 -242 and CF NFkB conf 86*.
COc1ccc(-c2nc(N3CCOCC3)nc3n[nH]c(N)c23)cc1 was read as KKLEB tox -26, PAX8 inh HTS 15, CF NFkB inh 69*, Shn3 inh set2 26 and CF NFkB conf 56*.
COCC(=O)N(C)C[C@@H]1Oc2cc(C#CCC3CCCC3)ccc2S(=O)(=O)N([C@H](C)CO)C[C@@H]1C was read as LGR2 antag 10, PAX8 inh HTS 5 and EWS-Fli block 2.
For O=C1OCC2=C1C(c1ccc3c(c1)OCO3)Sc1ccccc1N2 (centres undefined) the results were KKLEB tox -5, CF NFkB inh 9 and Shn3 inh set2 25.
C[C@@H]1CCCCO[C@@H](CN(C)C(=O)Nc2ccccc2)[C@H](C)CN([C@H](C)CO)C(=O)c2cc(NS(=O)(=O)c3cn(C)cn3)ccc2O1 was read as LGR2 antag 4, PAX8 inh HTS -12 and EWS-Fli block -9.
